Screening data from PubChem BioAssay.
Hits are enriched below; roughly 2.8% of the tested compounds scored in any of these assays.
PI5P4K alpha inh: inhibitors of human PI5P4K alpha. P48426. PI5P4Kalpha enzyme, ADP-Glo luminescence, 60 min; hits give low values. max response, %. hit rate 1.2% among 330,000; active = max response of -50% or lower; inconclusive = between -30% and -50%; inactive = -30% or higher; note: value at the top dose of about 77 µM; % is set by controls: 0 for no effect and ±100 for the full control effect
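Enzyme plus substrate dispensed, test compounds pinned in, then ATP (5 microM final) added. After 60 min at RT, ADP-Glo reagent 1 for 45 min and reagent 2 for 30 min preceded luminescence imaging.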
POLB inh: blocks human DNA polymerase beta activity; P06746; Potency, µM (top dose mostly 114 µM), for the others: top-dose activity change, negative = inhibition, usual class: inhibitors; Pol beta primer extension/strand displacement, fluorescence kinetic; hit rate 1.3% among 340,000; AID 485314; note: potency is the fitted concentration of half-maximal effect; % is set by controls: 0 for no effect and ±100 for the full control effect
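Homogeneous kinetic assay of primer extension and strand displacement by 10 nM Pol beta, preincubated 15 min at room temperature with compound before 50 nM substrate (final) was added. Read at 0 and 10 min; four-parameter Hill fit.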
Pol eta inh: DNA polymerase eta (human) inhibition; Q9Y253; recombinant Pol eta, fluorescent DNA replication assay; Potency, µM (doses to about 114 µM), inactives show at the highest dose activity change, negative = inhibition, most hits filed as inhibitors; hit rate 1.2% among 390,000; AID 588591; note: potency is the fitted concentration of half-maximal effect; % is set by controls: 0 for no effect and ±100 for the full control effect
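Pol eta (10 nM) was preincubated with compounds for 15 min at room temperature, after which fluorescent replication substrate (50 nM final) was added to start the reaction. Fluorescence was read kinetically at 0 and 10 min.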
Pol kappa inh: blocks human DNA polymerase kappa activity. purified Pol kappa, fluorescent DNA synthesis assay, 10 min. hit rate 0.53% among 400,000. Potency, µM (series often up to 107 µM), for inactives: at the highest dose activity, negative = inhibition, most hits filed as inhibitors. Q9UBT6; note: potency is the fitted concentration of half-maximal effect; % is set by controls: 0 for no effect and ±100 for the full control effect
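First, compounds were pin-transferred onto 10 nM Pol kappa. After 15 min at room temperature, substrate was added to 50 nM final. Fluorescence was then measured kinetically at 0 and 10 min.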
Pol iota inh: blocks human DNA polymerase iota activity; Q9UNA4; Pol iota fluorescent replication assay, 10 min; Potency, µM (doses to about 115 µM), inactives show at the highest dose activity, negative = inhibition, usual class: inhibitors; hit rate 1% among 390,000; AID 588590; note: potency is the fitted concentration of half-maximal effect
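Fluorescent replication assay read twice, at 0 min and 10 min after adding 50 nM (final) substrate. Enzyme (10 nM) and compounds were first incubated 15 min at room temperature; enzyme-free buffer wells were negative controls.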
PI4K2A inh: inhibitors of human PI4K2A; purified PI4K2A, ADP-Glo luminescence, 1 h; hits give low values; activity change, negative = inhibition, % at 76.9 µM; hit rate 0.13% among 420,000; AID 1346378; in the data active = activity change below about -50%; inconclusive = mostly about -30% to -49%;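 note: -100% = wells without enzyme as full effect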
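ADP-Glo luminescence measured ADP generated by PI4K2A enzyme (4 ug/mL before mixing) with 1.2 mM PI substrate (pre-mix) and 300 microM ATP (pre-mix). Tris pH7.5 buffer with MgCl2, Triton X-100; 1 h reaction at ambient temperature.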
* marks the source's active call; other numbers are inactive results; ? = inconclusive; / = not tested or not shown; [ ] = another dose, or the depositor's remark. Unless noted, calls come from the whole dose curve; as a rule, active = well fitted inhibition curve with a large enough effect; inconclusive = small, poorly fitted or top-dose-only effect, or another doubt; inactive = no such curve, though single readings can be large or run the other way.

SMILES	PI5P4K alpha inh	POLB inh	Pol eta inh	Pol kappa inh	Pol iota inh	PI4K2A inh
Cc1[nH][nH]c(=O)c1C(c1cc([N+](=O)[O-])ccc1O)c1c(C)[nH][nH]c1=O	-8	5%	-3%	-2%	?	2
O=C(Nc1ccccc1Cc1ccccc1)c1ccccc1NS(=O)(=O)c1ccc(Cl)s1	-3	?	79µM*	-13%	-14%	1
NC(=O)c1sc2nc3c(c(-c4ccco4)c2c1N)CCC3	/	1%	-7%	-15%	-7%	0
Nc1cc2nc3ccccc3oc-2cc1=O	-28	25µM*	?	45µM*	20µM*	-19
Cc1cc(=O)oc2c(CN3CCCC3)c(O)c(Cl)cc12	11	?	?	-24%	-19%	2
CCOC(=O)C1=C(C)NC(C)=C(C(=O)OCC)C1c1c(F)c(F)c(F)c(F)c1F	/	/	/	?	/	0
COc1ccccc1-c1cn[nH]c(=S)n1	-70*	-4%	6%	4%	1%	-5
COc1ccc(C(=O)/C=C(\C)Nc2ccc(NC(C)=O)cc2)cc1	/	3%	-8%	-5%[60.1 µM]	?	-2
O=C(CSc1nnc(-c2ccc(Cl)cc2)o1)N1CCN(c2ccccc2)CC1	/	32µM*	/	/	/	/
S=C1NC(c2ccccc2)N2C(=S)NC(c3ccccc3)N12 (stereo not drawn)	-81*	-19%	-15%	-4%	-1%	-7
O=C(CCCc1c[nH]c2ccccc12)NCCc1c[nH]c2ccccc12	-5	-2%	89µM*	-6%	29%	-5
CN(C)C(=O)c1cccc(-c2cc(NC=O)c3ncc(-c4ccc(F)cc4)n3c2)c1	-30	/	/	/	/	5
O=C1NC(=O)/C(=C/c2cccc(O)c2)N1	-64*	-4%	11%	4%	44%	-7
Cc1ccc(C)c(NC(=O)CSc2nnc(NC(=O)Nc3ccccc3)s2)c1	/	-8%	-6%	-6%[60.1 µM]	44%	-1
Cc1cccc(-c2cc3c(nn2)-c2ccccc2C3=O)c1	-18	7%	-12%	-12%	35%	-15
Cc1nc2c(c(=O)n1Cc1ccccc1Cl)c1nc3ccccc3nc1n2Cc1ccco1	/	20µM*	/	/	/	/
COc1ccc(C2=CC3=C(Br)C(=O)C(C)(O)C(=O)C3=CO2)cc1 (stereo not drawn)	-83*	40µM*	?	?	?	?
CNc1ccc(/C=C2\C=Cc3ccccc32)cc1I	/	/	/	-10%	-7%	/
O=C(Nc1ccccc1F)c1cnn2c1NC(=C1CC1)C=C2C(F)F	/	/	/	-83%	?	/
O=C(COc1ccc(F)cc1)Nc1ccccc1OCc1cc(=O)n2ccccc2n1	/	-2%	-14%	-12%[60.1 µM]	12%	3
COc1ccc(-c2noc(-c3ccc(NC4CCCCC4)c([N+](=O)[O-])c3)n2)cc1OC	/	8%	-17%	2%	18%	1
O=C(Nc1cccc(C(F)(F)F)c1)C1CC(=O)N(Cc2ccco2)C1 (stereo not drawn)	2	/	-6%	/	/	-2
CCOc1ccc(-n2c(SCC(=O)Nc3cccc4ccccc34)nnc2-c2ccncc2)cc1	/	/	/	/	/	-2
COc1ccc(-c2noc(CC(=O)Nc3cc(OC)ccc3OC)n2)cc1	/	5%	-1%	-4%	20%	-6
CN1CCC[C@H]1CCNc1ccc2c(=O)c3ccccc3n(C)c2c1	-4	/	?	?	28µM*	-12
CC(C)c1ccc(/C=N/NC(=O)c2cc(-c3cccc([N+](=O)[O-])c3)n[nH]2)cc1	3	22µM*	?	-18%	?	-1
Cc1c(C(=O)O)oc2c1-c1nn(Cc3ccc(Cl)cc3)cc1CC2	/	25µM*	/	-34%	?	1
NC(=O)COC(=O)c1ccccc1OCC(=O)Nc1ccc(Br)cc1	/	/	/	8%	-27%	/
CC[n+]1ccc(/C=C2\Sc3ccccc3N2CCCS(=O)(=O)[O-])c2ccccc21	4	11µM*	-5%	?	29%	10
